Test results published in PubChem BioAssay.
Records with an inconclusive call do not appear. Activity calls are given as the source filed them.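 The calls were made as follows, unless noted: active = RAM network inhibition above 8.4% in each of two replicates, 3 SD over the compound average; inconclusive = above 8.4% inhibition in only one replicate; inactive = 8.4% inhibition or less in each replicate.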

Tests used:
[1] = Her2 expression decrease, cell viability multiplex – SKBR3 breast tumor cells, AlphaScreen, ATP viability, primary screen (AID 461;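 active = Her2 level under about 52% in both replicate screens, with viability over 70% of control, limit read from the data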;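 as to Her2 level: lower value means less Her2 protein in the cells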;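 as to viability: percent of carrier control wells set as 100% viability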); settings: SKBR3 Her2 protein level, 18-24 h, measured here: SKBR3 viability, ATP luminescence, at 10 µM
[2] = target: Receptor tyrosine-protein kinase erbB-2 (Homo sapiens) (UniProt P04626); assay: as above; settings: 18-24 h, at 10 µM, stronger effect = lower value
Receptor tyrosine-protein kinase erbB-2 (Homo sapiens), sequence (P04626 whole entry, looked up): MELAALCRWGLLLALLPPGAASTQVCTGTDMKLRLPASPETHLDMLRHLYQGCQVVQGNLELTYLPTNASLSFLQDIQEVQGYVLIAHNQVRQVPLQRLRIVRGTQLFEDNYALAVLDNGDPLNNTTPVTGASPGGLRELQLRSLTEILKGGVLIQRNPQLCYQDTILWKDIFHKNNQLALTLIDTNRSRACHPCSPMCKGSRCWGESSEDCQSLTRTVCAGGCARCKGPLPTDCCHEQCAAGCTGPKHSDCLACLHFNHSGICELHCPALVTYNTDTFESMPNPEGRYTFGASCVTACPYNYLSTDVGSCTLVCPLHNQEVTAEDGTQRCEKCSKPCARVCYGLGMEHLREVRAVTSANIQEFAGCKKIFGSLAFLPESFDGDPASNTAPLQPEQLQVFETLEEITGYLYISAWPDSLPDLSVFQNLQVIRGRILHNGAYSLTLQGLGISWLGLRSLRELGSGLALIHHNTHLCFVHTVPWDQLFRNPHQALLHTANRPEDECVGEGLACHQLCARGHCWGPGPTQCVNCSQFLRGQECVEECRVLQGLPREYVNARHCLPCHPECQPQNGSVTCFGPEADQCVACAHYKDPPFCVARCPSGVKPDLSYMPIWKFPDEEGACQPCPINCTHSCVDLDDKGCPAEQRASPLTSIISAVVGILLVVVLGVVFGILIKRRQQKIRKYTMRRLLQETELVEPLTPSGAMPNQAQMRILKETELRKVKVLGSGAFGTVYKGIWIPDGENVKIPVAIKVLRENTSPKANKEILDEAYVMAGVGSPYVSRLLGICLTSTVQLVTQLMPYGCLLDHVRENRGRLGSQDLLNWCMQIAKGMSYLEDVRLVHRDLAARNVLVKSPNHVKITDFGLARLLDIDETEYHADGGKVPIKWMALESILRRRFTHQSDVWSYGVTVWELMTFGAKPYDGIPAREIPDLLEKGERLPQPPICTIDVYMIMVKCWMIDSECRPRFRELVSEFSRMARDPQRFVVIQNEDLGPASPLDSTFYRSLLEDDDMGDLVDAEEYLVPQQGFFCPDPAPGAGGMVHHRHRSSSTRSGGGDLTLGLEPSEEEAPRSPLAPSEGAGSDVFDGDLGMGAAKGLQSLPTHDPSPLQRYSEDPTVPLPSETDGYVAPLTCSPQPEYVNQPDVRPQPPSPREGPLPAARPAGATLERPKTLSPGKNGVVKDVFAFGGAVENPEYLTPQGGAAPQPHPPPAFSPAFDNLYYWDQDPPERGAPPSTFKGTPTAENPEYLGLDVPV

[3] = reduced viability of SK-BR-3 breast cancer cells – cell-based, 24 h, human, pilot screen (AID 572;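 active = viability at or below 10% of carrier control in both of two separate runs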;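 also: compound exposure lasted between 18 and 24 h rather than exactly 24 h; 100% = carrier-treated control wells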); settings: SK-BR-3 viability, CellTiter-Glo luminescence, at 10 µM, stronger effect = lower value
[4] = HUVEC growth inhibition – cell-based, human, primary screen (AID 575;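 active = viability at or below 30% in both replicate assays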;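 also: 100% = median of untreated cell wells with 0.1% DMSO on each plate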); settings: HUVEC proliferation, CellTiter-Glo luminescence, 72 h; at 10 µM; stronger effect = lower value
[5] = H69AR cell proliferation blockers – human, duplicate replicates, primary screen (AID 580;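 active = viability at or under a set limit in both replicates, limit being median viability minus 3 SD, cut at about 48% in these data, passing the limit was not always enough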;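 also: 100% = mean luminescence of untreated wells and 0% = no signal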); settings: H69AR lung tumor cells viability, ATP luminescence, 72 h; at 10 µM; stronger effect = lower value
[6] = MRP1 drug-resistance reversers in H69AR cells – cell-based, doxorubicin co-treatment, pilot screen (AID 601;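 active = viability loss from added drug above about 55%, and viability with drug at most 40%, in both replicates, limit read from the data, passing the limit was not always enough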); settings: CellTiter-Glo, 72 h, at 10 µM; for differential viability (reversal): stronger effect = higher value
[7] = yeast transport mutant growth inhibition pilot in 384-well plates, post-Golgi transport modulator project (AID 636; in the data active = inhibition above about 31%); settings: absorbance 615 nm, about 18 h, stronger effect = higher value
[8] = growth suppression of yeast trafficking mutant, preliminary HTS, modulators of trafficking downstream of Golgi apparatus project, 1536-format plate, OD 615 nm (AID 637; in the data active = inhibition above about 30%); settings: yeast transport mutant growth, absorbance 615 nm, 18 h; stronger effect = higher value
[9] = S. cerevisiae growth inhibition in permissive medium (OD615), pilot counter-assay for S. cerevisiae lifespan shortening project, permissive growth control (AID 705;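 active = growth inhibition above 25% in both replicates, a cutoff set 3 SD above the mean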); settings: OD615, 24 h, at 10 µM, stronger effect = higher value
[10] = S. cerevisiae growth inhibition in restrictive medium, OD615, pilot screen, restrictive growth control, yeast lifespan reduction project (AID 706;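 active = growth inhibition above a set limit, 3 SD over mean compound inhibition, in both replicates, cut at about 43% in these data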;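 also: modified DeaD lifespan yeast strain shifted to restrictive glucose medium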); settings: OD615, 48 h, at 10 µM, stronger effect = higher value
[11] = doxorubicin toxicity protection in MRP-1 cells – H69AR cells, CellTiter-Glo, duplicate, MRP-1 activator project, pilot screen (AID 807;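 active = viability increase at or above a cutoff of the median across tested compounds plus 3 SD, cut at about 8.5% in these data, passing the limit was not always enough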;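 also: compound pretreatment 18-22 h then 72 h combined with doxorubicin; 0% = doxorubicin alone and 100% = vehicle without doxorubicin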); settings: H69AR viability with doxorubicin, CellTiter-Glo luminescence; at 10 µM; stronger effect = higher value
[12] = viability of HCT116 without oncogenic beta-catenin – human colon tumor cells, pilot screen (AID 823;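 active = cell viability at or below a set limit in both duplicate runs, the limit being the all-compound median minus 4 SD, cut at about 23% in these data, passing the limit was not always enough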;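 also: 0% = wells killed by 20 µM Hyamine and 100% = untreated DMSO cell wells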); settings: HCT116 beta-catenin knockout viability, CellTiter-Glo, 60 h; at 10 µM; stronger effect = lower value
[13] = viability of PTEN-null HCT116 cells – cell-based, HCT116 clonal line, CellTiter-Glo, pilot screen (AID 824;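 active = viability at or below 27.92% in each of two runs, the all-compound median minus 4 SD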;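 also: 0% = 20 µM Hyamine control and 100% = vehicle cell control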); settings: HCT116 PTEN-deleted viability, 60 h, at 10 µM, stronger effect = lower value
[14] = RAM pathway blockade in budding yeast – dse1pr::URA3 reporter, 5-FOA selection, pilot screen (AID 869;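 active = inhibition over a set limit, the all-compound mean plus 3 SD, in both replicate runs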;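 also: 0% = DMSO wells with no growth and 100% = 10 µM 1-NA-PP1 with full growth; RAM network block rescues cells from 5-FOA so hits raise OD615 growth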); settings: S. cerevisiae dse1pr::URA3 5-FOA growth, OD615, 2 d; at 10 µM; stronger effect = higher value; strain carries analog-sensitive mutant Cbk1 kinase
[15] = RAM signaling pathway blockade in yeast – S. cerevisiae, Pdr1DBD-CYC8 efflux-inhibited sensitized strain, primary screen (AID 1298);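 also: 0% = DMSO untreated cells without growth and 100% = 10 µM 1-NA-PP1 full growth; higher means more yeast growth rescued from 5-FOA killing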; settings: S. cerevisiae cbk1-as DSE1-URA3 strain, 5-FOA growth OD615, 2 d; at 50 µM; stronger effect = higher value
[16] = H69AR cells + 2 uM doxorubicin, measured here: viability with 2 uM doxorubicin, stronger effect = lower value
[17] = H69AR cells, compound alone cytotoxicity

With `Cc1nnc(SCC(=O)Nc2c(Cl)cccc2Cl)[nH]c1=O` the viability [1] was 104%, the Her2 level [2] was 101% (inactive) and the viability [3] was 104% (inactive). For the same compound, the viability [4] was 99.1% (inactive), the viability [5] was 93.9% (inactive) and the differential viability (reversal) ([6]; H69AR cells + 2 uM doxorubicin) was 0.52% (inactive). For the same compound, the viability [6, 16] was 93.3%, the viability [6, 17] was 93.9% and the inhibition [7] was -3.73% (inactive). For the same compound, the inhibition [8] was -2.17% (inactive), the growth inhibition [9] was -7.89% (inactive) and the growth inhibition [10] was 7.47% (inactive). For the same compound, the viability increase [11] was 0.15% (inactive), the viability [12] was 98.7% (inactive) and the viability [13] was 104% (inactive). For the same compound, the inhibition [14] was 1.54% (inactive) and the RAM network inhibition [15] was 4.64% (inactive).

With `COc1ccc(S(=O)(=O)N2Cc3ccccc3CC2C(=O)Nc2ccc(O)cc2)cc1OC` (stereo not drawn) the viability [1] was 91%, the Her2 level [2] was 106% (inactive) and the viability [3] was 91% (inactive). The viability [4] was 76.3% (inactive), the viability [5] was 77.4% (inactive) and the differential viability (reversal) ([6]; H69AR cells + 2 uM doxorubicin) was 1.23% (inactive). For the same compound, the viability [6, 16] was 76.2%, the viability [6, 17] was 77.4% and the inhibition [7] was -4.27% (inactive). For the same compound, the inhibition [8] was -0.83% (inactive), the growth inhibition [9] was -18.6% (inactive) and the growth inhibition [10] was -18.4% (inactive). For the same compound, the viability increase [11] was -4.42% (inactive), the viability [12] was 96.6% (inactive) and the viability [13] was 87.5% (inactive). The inhibition [14] was 1.39% (inactive) and the RAM network inhibition [15] was 11.6% (inactive).

In the case of `O=C(NCCC1=CCCCC1)C1CCN(S(=O)(=O)c2cccc3cccnc23)CC1`, the viability [1] is reported as 104%, the Her2 level [2] is reported as 96% (inactive) and the viability [3] is reported as 104% (inactive). For the same compound, the viability [4] was 89% (inactive), the viability [5] was 97% (inactive) and the differential viability (reversal) ([6]; H69AR cells + 2 uM doxorubicin) was -1.27% (inactive). For the same compound, the viability [6, 16] was 98.2%, the viability [6, 17] was 97% and the inhibition [7] was -2.27% (inactive). For the same compound, the inhibition [8] was -0.82% (inactive), the growth inhibition [9] was 6.61% (inactive) and the growth inhibition [10] was -0.115% (inactive). For the same compound, the viability increase [11] was 4.13% (inactive), the viability [12] was 93.3% (inactive) and the viability [13] was 91.6% (inactive). For the same compound, the inhibition [14] was 0.885% (inactive) and the RAM network inhibition [15] was 1.51% (inactive).

For `O=C(Cn1nc(Cc2ccncc2)c2ccccc2c1=O)N1CCc2ccccc2C1`, the viability [1] was 83%, the Her2 level [2] was 100% (inactive) and the viability [3] was 83% (inactive). The viability [4] was 95.3% (inactive), the viability [5] was 96.5% (inactive) and the differential viability (reversal) ([6]; H69AR cells + 2 uM doxorubicin) was 5.38% (inactive). For the same compound, the viability [6, 16] was 91.1%, the viability [6, 17] was 96.5% and the inhibition [7] was -0.27% (inactive). The inhibition [8] was -3.77% (inactive), the growth inhibition [9] was -1.69% (inactive) and the growth inhibition [10] was 3.79% (inactive). The viability increase [11] was -2.78% (inactive), the viability [12] was 103% (inactive) and the viability [13] was 103% (inactive). For the same compound, the inhibition [14] was 1.33% (inactive) and the RAM network inhibition [15] was 3% (inactive).

With `CC(=O)c1ccc(OCC(O)CN2CCN(Cc3ccc4c(c3)OCO4)CC2)cc1` (stereo not drawn) the viability [1] was 102%, the Her2 level [2] was 102% (inactive) and the viability [3] was 102% (inactive). The viability [4] was 101% (inactive), the viability [5] was 88.7% (inactive) and the differential viability (reversal) ([6]; H69AR cells + 2 uM doxorubicin) was -2.19% (inactive). For the same compound, the viability [6, 16] was 90.8%, the viability [6, 17] was 88.7% and the inhibition [7] was -6.13% (inactive). For the same compound, the inhibition [8] was 2.5% (inactive), the growth inhibition [9] was -5.95% (inactive) and the growth inhibition [10] was -5.68% (inactive). For the same compound, the viability increase [11] was -0.65% (inactive), the viability [12] was 102% (inactive) and the viability [13] was 92.4% (inactive). The inhibition [14] was 1.67% (inactive) and the RAM network inhibition [15] was 1.31% (inactive).

For `CCn1c(SCC(=O)Nc2cc(C)ccc2C)nc2c(c1=O)SC(C)C2` (stereo not drawn), the viability [1] was 90.5%, the Her2 level [2] was 116% (inactive) and the viability [3] was 90.5% (inactive). The viability [4] was 74% (inactive), the viability [5] was 83.1% (inactive) and the differential viability (reversal) ([6]; H69AR cells + 2 uM doxorubicin) was 15.4% (inactive). For the same compound, the viability [6, 16] was 67.8%, the viability [6, 17] was 83.1% and the inhibition [7] was -1.73% (inactive). For the same compound, the inhibition [8] was -0.5% (inactive), the growth inhibition [9] was -9.3% (inactive) and the growth inhibition [10] was -6.79% (inactive). The viability increase [11] was -4.15% (inactive), the viability [12] was 93.6% (inactive) and the viability [13] was 91.5% (inactive). For the same compound, the inhibition [14] was 1.16% (inactive) and the RAM network inhibition [15] was 4.64% (inactive).

For `CC(C)c1ncc(C(O)c2cccc3ccccc23)n1C` (stereo not drawn), the viability [1] was 97.5%, the Her2 level [2] was 129% (inactive) and the viability [3] was 97.5% (inactive). The viability [4] was 113% (inactive), the viability [5] was 87.5% (inactive) and the differential viability (reversal) ([6]; H69AR cells + 2 uM doxorubicin) was 4.07% (inactive). The viability [6, 16] was 83.5%, the viability [6, 17] was 87.5% and the inhibition [7] was -4.68% (inactive). For the same compound, the inhibition [8] was -5.5% (inactive), the growth inhibition [9] was -21.2% (inactive) and the growth inhibition [10] was -7.64% (inactive). The viability increase [11] was -0.83% (inactive), the viability [12] was 81.6% (inactive) and the viability [13] was 79.1% (inactive). For the same compound, the inhibition [14] was 1.15% (inactive) and the RAM network inhibition [15] was 0.82% (inactive).

With `N#CCCN(Cc1cccnc1)C(=O)Nc1ccc(Cl)c(Cl)c1` the viability [1] was 118%, the Her2 level [2] was 94% (inactive) and the viability [3] was 118% (inactive). The viability [4] was 94.6% (inactive), the viability [5] was 91.2% (inactive) and the differential viability (reversal) ([6]; H69AR cells + 2 uM doxorubicin) was 9.8% (inactive). For the same compound, the viability [6, 16] was 81.4%, the viability [6, 17] was 91.2% and the inhibition [7] was 0.13% (inactive). The inhibition [8] was 3.28% (inactive), the growth inhibition [9] was -13.1% (inactive) and the growth inhibition [10] was -14.9% (inactive). The viability increase [11] was 0.83% (inactive), the viability [12] was 95.3% (inactive) and the viability [13] was 102% (inactive). The inhibition [14] was 0.065% (inactive) and the RAM network inhibition [15] was 4.53% (inactive).

For `O=C(CS(=O)(=O)Cc1ccccc1)Nc1nc2ccccc2s1`, the viability [1] was 104%, the Her2 level [2] was 85% (inactive) and the viability [3] was 104% (inactive). For the same compound, the viability [4] was 89.2% (inactive), the viability [5] was 92.1% (inactive) and the differential viability (reversal) ([6]; H69AR cells + 2 uM doxorubicin) was -3.83% (inactive). The viability [6, 16] was 95.9%, the viability [6, 17] was 92.1% and the inhibition [7] was -0.13% (inactive). The inhibition [8] was 0.32% (inactive), the growth inhibition [9] was -13.1% (inactive) and the growth inhibition [10] was -17.7% (inactive). The viability increase [11] was -0.52% (inactive), the viability [12] was 101% (inactive) and the viability [13] was 97.1% (inactive). The inhibition [14] was 4.3% (inactive) and the RAM network inhibition [15] was 7.64% (inactive).
